Laboratory results published in the supplement of paper PMC10600219.
Where a name gives a salt, the structure may show the parent alone. The full ranking holds about 2,800 compounds; the median of “cell viability relative to vehicle” is about 0.98, and the lowest 2% start at about 0.45. For the sample, the lowest values were picked, then their nearest neighbours and some compounds at random.

tested on: NCI-H2228 alectinib-DTP; assay: cell viability relative to vehicle (fraction of vehicle); NCI-H2228 is an ALK-positive lung cancer line and DTP means drug-tolerant persister; higher = less growth inhibition; conditions: 100 nM; treatment time 6 days
Outline: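 Drug-tolerant persister NCI-H2228 cells, produced by 13 days in 1000 nM of a targeted drug, and their parental counterparts were seeded into 384-well plates and, the following day, given the 3114-agent TargetMol anti-cancer compound library at 100 nM or DMSO vehicle. After 6 days, the CellTiter-Glo 3D Cell Viability Assay was used to read ATP. Each entry reports viability compared with vehicle-treated cells.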

Compound | cell viability
COCc1c(-c2ccc(NC(=O)Nc3cc(C(F)(F)F)ccc3F)c(F)c2)c2c(N)ncnn2c1CN1CCOCC1 | 0.632
C[C@@H]1CC[C@@]2(NC1)O[C@H]1C[C@H]3[C@@H]4CC=C5C[C@@H](O[C@@H]6O[C@H](CO)[C@@H](O[C@@H]7O[C@@H](C)[C@H](O)[C@@H](O)[C@H]7O)[C@H](O)[C@H]6O[C@@H]6O[C@@H](C)[C@H](O)[C@@H](O)[C@H]6O)CC[C@]5(C)[C@H]4CC[C@]3(C)[C@H]1[C@@H]2C [Solamargine] | 1.06
CNC(=O)c1cccc(-c2ccc3c(N4CCOC[C@@H]4C)nc(N4CCOC[C@@H]4C)nc3n2)c1 [Vistusertib] | 0.594
COc1ccc(-c2ccc3c(N4CCOCC4)nc(N4C[C@@H](C)O[C@@H](C)C4)nc3n2)cc1CO | 0.765
COc1ccc(-c2ccc3c(N4CCOC[C@@H]4C)nc(N4CCOC[C@@H]4C)nc3n2)cc1CO | 0.377
COc1ccc([C@@H]2OC[C@H]3[C@@H]2CO[C@@H]3c2ccc3c(c2)OCO3)cc1OC [Fargesin] | 1.11
NCCNc1ccc(NCCN)c2c1C(=O)c1ccncc1C2=O [Pixantrone dimaleate] | 0.661
O=C1c2cccc(O)c2C(=O)c2c(O)cccc21 [Antrapurol] | 0.878
O=C1c2c(O)ccc(O)c2C(=O)c2c(NCCNCCO)ccc(NCCNCCO)c21 [Mitoxantrone] | 0.386
CC(C)=CCc1c(O)ccc(C(=O)/C=C/c2ccc(O)cc2)c1O [Isobacachalcone] | 1.01
Cc1ccc([N+](=O)[O-])cc1S(=O)(=O)N(C)/N=C/c1cnc2ccc(Br)cn12 [PIK-75  hydrochloride] | 0.201
Cc1ccc([N+](=O)[O-])cc1S(=O)(=O)N(C)/N=C/c1cnc2ccc(Br)cn12 | 0.172
CC(C)n1cnc2c(NCc3ccccc3)nc(NCCCO)nc21 [Bohemine] | 0.951
C=CCSC[C@H](N)C(=O)O [S-allyl-L-cysteine] | 1.06
CC(C)=CC[C@H](O)C1=CC(=O)c2c(O)ccc(O)c2C1=O [Alkannin] | 0.957
CC1=C(C(=O)Nc2ccc3[nH]ncc3c2)C(c2ccc(F)c(C(=O)NCc3ccccn3)c2)NC(=O)N1 (stereo not drawn) | 1
Cn1c(=O)n(-c2ccc(C(C)(C)C#N)cc2)c2c3cc(-c4cnc5ccccc5c4)ccc3ncc21 [Dactolisib] | 0.435

Compound | cell viability
CC(C)(C#N)c1ccc(N2C(=O)OCc3cnc4ccc(-c5cnc6ccccc6c5)cc4c32)cc1 | 0.925
CO[C@@H](C)Cn1c(=O)n(C)c2cnc3ccc(-c4cncc(C(C)(C)O)c4)cc3c21 | 0.513
O[C@@H]1[C@@H](O)[C@@H](OC/C=C/c2ccccc2)O[C@H](CO[C@@H]2OC[C@H](O)[C@H](O)[C@H]2O)[C@H]1O [Rosavin] | 0.944
C[C@@H]1CC(=O)Nc2cccc(-c3ccc4c(c3)c(-c3cnn(C)c3)nn4C)c2N1 | 1.01
O=C(Nc1nc(-c2ccc(O)c(O)c2)c(-c2ccccc2)s1)c1ccc(O)c(O)c1 | 1.03
COc1ncc(-c2ccc3nccc(-c4ccnnc4)c3c2)cc1NS(=O)(=O)c1ccc(F)cc1F [Omipalisib] | 0.261
CCCS(=O)(=O)Nc1ccc(F)c(C(=O)c2c[nH]c3ncc(-c4ccc(Cl)cc4)cc23)c1F [Vemurafenib] | 1.12
CS(=O)(=O)Nc1cc(-c2ccc3ncnc(Nc4ccc(F)c(Cl)c4)c3c2)cnc1Cl | 0.997
Nc1ccccc1C(=O)C[C@H](N)C(=O)O [L-Kynurenine] | 0.987
N#CCC(C1CCCC1)n1cc(-c2ncnc3[nH]ccc23)cn1 (stereo not drawn) | 1.16
CN1CCN(c2cc(-c3ccccc3)nc(N)n2)CC1 | 1.09
COC(=O)c1ccc([C@H]2c3[nH]c4ccccc4c3C[C@H](C(=O)OC)N2C(=O)CCl)cc1 | 0.0417
CN1CC(=O)N2[C@H](c3ccc4c(c3)OCO4)c3[nH]c4ccccc4c3C[C@@H]2C1=O [Tadalafil] | 0.916
COC(=O)[C@@H]1[C@H]2C[C@H]3c4[nH]c5ccccc5c4CCN3C[C@@H]2CC[C@@H]1O [Yohimbine hydrochloride] | 1.22
CCCNC(=O)c1cn2ncnc(Nc3cc(C(=O)NC4CC4)ccc3C)c2c1C | 1.03
COc1ccc(-c2ccccc2)cc1NS(=O)(=O)c1cc(Cl)cc(Cl)c1O | 0.883
